# Bioassay records: PubChem BioAssay, The Scripps Research Institute Molecular Screening Center
# The list is not random: actives were taken first. Their share in the collection is about 3.4%.
# TEAD-YAP inh = TEAD-YAP interaction inhibition, primary screen, TEAD-YAP interaction inhibitor project, luminescence, HEK-TIYL cells | TEAD-Gal4/YAP UAS-luciferase luminescence | inhibition, % at 9.12 µM | 640,000 tested, 1.4% active; in the data active means inhibition above about 32%;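 further: 0% = median of test compound wells and 100% = reference inhibitor wells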
# MITF inh = MITF inhibitors, primary screen, biochemical, AlphaScreen, human | Microphthalmia-associated transcription factor (Homo sapiens), O75030 | AlphaScreen MITF homodimerization, bead proximity signal | inhibition, % at 2.6 µM | 650,000 tested, 0.91% active | AID 1259374, 2018; in the data active means inhibition above about 50%;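 further: 0% = vehicle wells with protein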
# GPR151 activ = activators of human GPR151, primary screen, cell-based, PathHunter beta-arrestin, luminescence | G-protein coupled receptor 151 (Homo sapiens), Q8TDV0 | AID 1508602, 2020 | PathHunter beta-arrestin GPR151 cells | 650,000 tested, 1% active | activation, % at 11.2 µM; in the data active means activation above about 4.9%;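 further: 0% = median of compound wells and 100% = cells with positive control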
# Target sequence (Q8TDV0 whole entry, looked up): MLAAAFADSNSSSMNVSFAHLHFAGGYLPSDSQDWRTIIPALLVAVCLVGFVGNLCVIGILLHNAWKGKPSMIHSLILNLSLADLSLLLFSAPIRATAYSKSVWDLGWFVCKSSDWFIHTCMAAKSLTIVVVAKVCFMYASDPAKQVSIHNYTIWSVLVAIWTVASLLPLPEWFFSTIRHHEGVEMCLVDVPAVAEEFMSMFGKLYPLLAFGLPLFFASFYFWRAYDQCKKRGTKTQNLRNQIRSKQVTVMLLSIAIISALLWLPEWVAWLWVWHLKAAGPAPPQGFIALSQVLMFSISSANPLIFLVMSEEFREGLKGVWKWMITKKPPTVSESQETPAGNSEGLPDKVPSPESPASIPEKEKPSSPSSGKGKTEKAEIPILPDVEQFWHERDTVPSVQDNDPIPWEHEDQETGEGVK
# FBW7 activator = FBW7 E3 ligase activators, primary screen, biochemical, AlphaScreen, human; AlphaScreen FBW7–phospho-cyclin E peptide binding, activator screen; AID 1259310, 2017; 650,000 tested, 0.13% active; normalized activity (activation), % at 26.1 µM; F-box/WD repeat-containing protein 7 (Homo sapiens), Q969H0; in the data active means normalized activity above about 1.9%;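 further: purified mutant Fbw7 with reduced substrate affinity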
# Numbers without * were called inactive; i = inactive.
SMILES,TEAD-YAP inh,MITF inh,GPR151 activ,FBW7 activator
CC(=O)c1ccc(NC(=O)CSc2nnc(Cc3cccn3C)n2-c2ccccc2)cc1,7,5,-1,0
COc1ccc(Cc2nnc(Nc3cccc(OC)c3)[nH]c2=O)cc1,57*,14,-1,0
Cc1cc(C)c2c(n1)nn1c(NCc3ccco3)cc(C)nc21,7,i,1,254*
O=C(NCCN1CCCCC1)c1cccc(CN(C(=O)c2nc3ccc(-c4cn[nH]c4)cc3s2)C2CC2)c1,4,32,-1,1
O=C(Cc1ccccc1)c1ccc(O)cc1O,-5,12,1,0
Nn1c(SCC(=O)NC(c2ccccc2)c2ccccc2)nnc1C1CC1,12,-19,-1,0
CC(C(=O)NCCn1nc(-c2cccs2)ccc1=O)c1ccccc1 (stereo not drawn),-3,18,1,0
CN1CCN(C(=O)c2ccc(-c3ccc(C(=O)NCCN4CCOCC4)s3)cc2)CC1,9,4,-1,0
O=C(NCc1nc(-c2cccnc2)n[nH]1)c1cnccn1,-4,4,0,0
Cc1nc2c3ccccc3nc(SCC(=O)Nc3cc(C)[nH]n3)n2n1,56*,7,1,0
Cc1nc(NC(=O)c2ccccc2)sc1-c1csc(Nc2cccc(Cl)c2C)n1,-11,-16,-6,0
CCCN(C(=O)c1coc(=O)c2ccccc12)c1cccc(Cl)c1,68*,2,0,0
O=C1C2N=NN(Cc3ccccc3)C2C(=O)N1c1ccccc1 (stereo not drawn),-3,6,0,0
COC(=O)c1cccc2c1NC(C(=O)O)C1CC=CC21 (stereo not drawn),6,76*,0,0
C=CCN(CC=C)C(=O)c1c(-c2ccccc2Cl)noc1C,-6,-5,0,0
COc1cc(Nc2nc(NCc3nc4ccccc4[nH]3)c3ncn(-c4ccccc4)c3n2)cc(OC)c1OC,62*,1,0,0
Cc1c(C)n(C(=O)CN2CCN(c3ccccn3)CC2)c2ccccc12,0,18,-1,0
CCC(=O)Oc1ccc(-c2cnc3ccccc3n2)cc1,41*,9,-8,0
FC(F)(F)c1cccc(N=c2scc(-c3ccc(Br)cc3)n2Cc2ccc(Cl)cc2)c1,-1,-3,-1,0
Cc1nnc(SCC(=O)O)n1/N=C/c1ccc2c(c1)OCO2,-8,-6,2,0
O=C(NCCc1ccccc1)[C@@H]1C=CCN1C(=O)c1ccc(F)cc1F,3,-1,-1,0
CC1Cc2ccccc2N1C(=O)CSc1nnc(Cc2ccccc2)n1C (stereo not drawn),49*,19,-1,0
CCC(C)Oc1ccccc1C1CC(=O)NC2=C1C(=O)CCC2 (stereo not drawn),38*,5,-1,0
CC1=Nc2ccccc2/C1=C/c1sc(=N)n(-c2nccs2)c1O,32*,1,0,0
c1cn(CCCNc2cc(-c3ccc(OC4CCCCO4)cc3)ncn2)cn1 (stereo not drawn),50*,20,-1,0
SMILES,TEAD-YAP inh,MITF inh,GPR151 activ,FBW7 activator
O=c1[nH]cccc1-c1nc2ccc(Cl)cc2s1,78*,-4,-2,0
COc1ccc(CN2CCC(C(=O)N3CCN(c4ccccc4)CC3)CC2)cc1OC,0,35,0,0
CCOC(=O)c1nn(-c2ccc3c(c2)OCCO3)cc1O,43*,-9,-4,0
CC(=O)Nc1cccc(-c2cnc3c(NCCc4cccnc4)nccn23)c1,65*,13,-2,0
c1ccc2sc(N3CCN(C4CCCCC4)CC3)nc2c1,69*,7,0,0
O=C(COC(=O)c1ccc(Br)cc1)c1ccc(F)cc1,-6,-7,1,0
COc1cc(NS(=O)(=O)c2ccc(NC(=O)Nc3ccc(F)cc3F)cc2)ncn1,-2,3,-2,0
Cc1cnc(Nc2ccc(C(F)(F)F)cc2)nc1Nc1ccc(N2CCOCC2)cc1,49*,15,2,0
COc1ccc(N(/C=C2\Sc3ccccc3C2=O)C(C)=O)cc1,51*,19,-8,0
Cc1ccccc1C(=O)Nc1ccc(-c2nc3ccc(NC(=O)c4ccccc4C)cc3[nH]2)cc1,76*,11,1,0
CN1C(=O)C2(c3ccccc31)C(C(=O)N1CCN(Cc3ccccc3)CC1)CC1CCCN12 (stereo not drawn),2,-3,-3,0
O=C(Cc1ccc([N+](=O)[O-])cc1)OCC(=O)c1ccc2ccccc2c1,46*,20,1,0
COc1cccc(C2=CC(c3ccccc3F)n3nnnc3N2)c1 (stereo not drawn),44*,15,1,0
COc1ccc(S(=O)(=O)N(C(C)=O)c2ccc3oc4c(c3c2)CCCC4)cc1[N+](=O)[O-],5,3,0,0
COc1ccc(C(=O)Nc2ccc(-c3cn4ccsc4n3)cc2)c(OC)c1,-15,-5,0,2.0*
COc1ccc(CC(=O)Nc2cc(-c3cnn(C)c3)ccn2)cc1,43*,-6,-1,0
Cc1ccc(NC(=O)c2cc(F)ccc2[N+](=O)[O-])cc1,52*,0,0,0
Cc1ccc(Nc2nc(N3CCOCC3)c3ccccc3n2)cc1Cl,-4,16,-1,0
CCOC(=O)C1Nc2c(ccc(C(=O)O)c2C)C2C=CCC12 (stereo not drawn),13,66*,1,-1
CCOc1ccc(-n2nc(C(=O)Nc3ccc(Oc4ccccc4)cc3)c3ccccc3c2=O)cc1,-4,13,1,1
O=C(O)CC1c2ccccc2CCN1S(=O)(=O)c1ccccc1 (stereo not drawn),11,-1,1,0
CC(=O)Nc1cccc(-c2cnc(NCc3cccc(Cl)c3)c3nccn23)c1,69*,-9,0,-1
C=CCNc1nc2c(c(=O)n(C)c(=O)n2C)n1Cc1ccccc1,34*,14,2,0
CC(=O)c1oc2ccc3c(C)cc(=O)oc3c2c1-c1ccccc1,-3,1,1,0
Cc1cc(C)c2cc(C)c3nn(CCN(C)C)c(=O)n3c2c1,41*,20,0,1
Cc1oc(C(=O)N2c3ccccc3CC2C)cc1S(=O)(=O)N(C)C (stereo not drawn),49*,-3,-4,0
COc1ccc(C(=O)n2nc(N)c3cc4cc(OC)ccc4nc32)cc1,44*,-2,-1,0
CCC(C)(C)NC(=O)C(OC(=O)c1ccco1)c1ccc(C)cc1 (stereo not drawn),-3,8,0,1.9*
CC[n+]1ccc(/C=C2\C=CC=CN2C)cc1,3,-7,0,0
O=C(N/N=C\c1ccc(O)cc1)c1ccccn1,42*,6,-7,0
